The text below walks through data of PubChem BioAssay AID1031 (Columbia University Molecular Screening Center, 2008).

The list shows a part of the results. Unmarked numbers belong to inactive results. How the calls were made is not given here.

The target of the assay is Tyrosine-protein phosphatase non-receptor type 22 (Homo sapiens) (UniProt Q9Y2R2). Kind of assay: retest of PTPN22 activators, confirmation, biochemical, DiFMUP fluorescence, single concentration (AID 1031). Particulars: Recombinant LYP, at 2 µM, hits give high values, zero set by plate's median compound well.
Sequence of Tyrosine-protein phosphatase non-receptor type 22 (Homo sapiens) (Q9Y2R2 whole entry, looked up): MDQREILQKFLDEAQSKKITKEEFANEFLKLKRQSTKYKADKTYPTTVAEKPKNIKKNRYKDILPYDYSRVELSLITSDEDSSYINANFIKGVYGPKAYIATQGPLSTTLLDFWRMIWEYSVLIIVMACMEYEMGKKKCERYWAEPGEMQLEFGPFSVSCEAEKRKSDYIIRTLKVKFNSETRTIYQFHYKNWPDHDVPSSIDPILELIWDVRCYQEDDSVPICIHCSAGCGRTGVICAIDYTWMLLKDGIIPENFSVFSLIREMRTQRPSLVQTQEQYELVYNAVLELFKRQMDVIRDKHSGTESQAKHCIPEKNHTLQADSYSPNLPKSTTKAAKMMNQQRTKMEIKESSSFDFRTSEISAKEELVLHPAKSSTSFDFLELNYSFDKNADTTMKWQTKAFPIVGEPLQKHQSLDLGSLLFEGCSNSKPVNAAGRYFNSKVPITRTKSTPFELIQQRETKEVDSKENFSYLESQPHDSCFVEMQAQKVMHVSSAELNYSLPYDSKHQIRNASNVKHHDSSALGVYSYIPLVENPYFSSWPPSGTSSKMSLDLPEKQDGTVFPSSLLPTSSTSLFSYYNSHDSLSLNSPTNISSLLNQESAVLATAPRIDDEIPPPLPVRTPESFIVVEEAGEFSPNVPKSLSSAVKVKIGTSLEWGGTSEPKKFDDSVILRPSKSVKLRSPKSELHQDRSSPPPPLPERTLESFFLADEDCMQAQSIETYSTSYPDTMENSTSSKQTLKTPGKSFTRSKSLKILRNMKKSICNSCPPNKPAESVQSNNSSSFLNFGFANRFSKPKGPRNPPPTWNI

For the compound `Cc1ccccc1NC(=O)c1cc(S(=O)(=O)N2CCOCC2)cs1`, the activation is -3.6%.

On to `N#CCCn1ncc2ccccc21`, for which the activation was 5.5%.
